This note sets out measurements from PubChem BioAssay (NCATS).

Records with an inconclusive call do not appear. The source made the active and inactive calls. The call rests on the fitted dose curve; in most records, active means well fitted curve in the direction sought with a large enough effect; inconclusive means small, poorly fitted or top-dose-only effect, or another doubt; inactive means no such curve, though single readings can be large; an effect the other way counts as inactive or inconclusive.

The nature of assay [1]: NS1 protein of Zika virus - qHTS assay to identify small molecule inhibitors in human HEK 293 cells (AID 1347053). Further: series mostly up to about 46 µM; nearly all actives have a fitted effect of over 55% in size. Put shortly:
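Following 20 h seeding, HEK 293 cells took compound, then 1 h later ZIKV MR766 (MOI = 0.5). Incubation ran 24 h at 37 C before TR-FRET detection of NS1; a drop in signal indicates inhibition.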
In general terms: qHTS replaces the single test concentration by a dilution series.

Assay [2] is described as follows: qHTS of pediatric cancer cell lines to identify multiple opportunities for drug repurposing: Primary screen for DAOY cells (AID 1347090). Further: nearly all actives have a fitted effect of over 55% in size. Further: potency means the concentration at half of the fitted maximal effect. Summed up: (§1)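 Cell viability, CellTiter-Glo luminescence; 500-1,000 cells/well, 8- or 11-point titration, 48 h compound exposure at 37 degrees C, 5% CO2. Controls: DMSO neutral, bortezomib 2.3 µM final as positive.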
Assay [3] is described as follows: qHTS of pediatric cancer cell lines to identify multiple opportunities for drug repurposing: Primary screen for SJ-GBM2 cells (AID 1347091). Further: potency means the concentration at half of the fitted maximal effect. Summed up: as §1
Assay [4] can be described thus: qHTS of pediatric cancer cell lines to identify multiple opportunities for drug repurposing: Primary screen for A673 cells (AID 1347092). Further: nearly all actives have a fitted effect of over 45% in size. Further: potency means the concentration at half of the fitted maximal effect. Summed up:
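Luminescence from CellTiter-Glo, taken after 15 min at room temperature, served as the proxy for metabolically active cells following 48 h treatment. Both potency and efficacy were taken from curves fitted to the titration data.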

Assay [5] can be described thus: qHTS of pediatric cancer cell lines to identify multiple opportunities for drug repurposing: Primary screen for SK-N-MC cells (AID 1347093). Further: potency means the concentration at half of the fitted maximal effect. Put shortly:
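Metabolically active cells were quantified by ATP-dependent luminescence (CellTiter-Glo, 15 min at room temperature) following 48 h treatment. Cells had been plated at 500-1,000 per well and settled for 5 h beforehand.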

Assay [6] in a line: qHTS of pediatric cancer cell lines to identify multiple opportunities for drug repurposing: Primary screen for Saos-2 cells (AID 1347097). Further: nearly all actives have a fitted effect of over 40% in size. Further: potency means the concentration at half of the fitted maximal effect. Summed up: (§2)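 Readout: CellTiter-Glo luminescence, 48 h treatment. Controls DMSO (neutral) and bortezomib 2.3 µM final (positive). Potency and efficacy taken from primary-screen concentration-response curves.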
A short description of assay [7]: qHTS of pediatric cancer cell lines to identify multiple opportunities for drug repurposing: Primary screen for SK-N-SH cells (AID 1347098). Further: nearly all actives have a fitted effect of over 65% in size. Further: potency means the concentration at half of the fitted maximal effect. Summed up: (§3)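 Cells (500-1,000/well) rested 5 h, then received compounds for 48 h; metabolically active cells were measured by CellTiter-Glo luminescence. Final concentrations spanned up to 46 µM (MIPE, 11-point) or 0.59 nM-46 µM (NPC, 8-point) in primary screens, 11-point in follow-ups.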

Assay [8] is described as follows: qHTS of pediatric cancer cell lines to identify multiple opportunities for drug repurposing: Primary screen for NB1643 cells (AID 1347099). Further: nearly all actives have a fitted effect of over 50% in size. Further: potency means the concentration at half of the fitted maximal effect. Summed up: as §2
Assay [9] can be described thus: qHTS of pediatric cancer cell lines to identify multiple opportunities for drug repurposing: Primary screen for LAN-5 cells (AID 1347100). Further: potency means the concentration at half of the fitted maximal effect. Put shortly:
as §3

The nature of assay [10]: qHTS of pediatric cancer cell lines to identify multiple opportunities for drug repurposing: Primary screen for BT-12 cells (AID 1347101). Further: nearly all actives have a fitted effect of over 25% in size. Further: potency means the concentration at half of the fitted maximal effect. Summed up: as §3
Assay [11] in a line: qHTS of pediatric cancer cell lines to identify multiple opportunities for drug repurposing: Primary screen for BT-37 cells (AID 1347094). Further: series mostly up to about 57 µM. Summed up: as §2
Assay [12] can be described thus: qHTS of pediatric cancer cell lines to identify multiple opportunities for drug repurposing: Primary screen for NB-EBc1 cells (AID 1347095). Further: potency means the concentration at half of the fitted maximal effect. Put shortly: as §2
Assay [13] is described as follows: qHTS of pediatric cancer cell lines to identify multiple opportunities for drug repurposing: Primary screen for U-2 OS cells (AID 1347096). Further: nearly all actives have a fitted effect of over 50% in size. Summed up: as §3
Assay [14] can be described thus: qHTS of pediatric cancer cell lines to identify multiple opportunities for drug repurposing: Primary screen for Rh18 cells (AID 1347102). Further: nearly all actives have a fitted effect of over 65% in size. Put shortly:
as §3

The nature of assay [15]: qHTS of pediatric cancer cell lines to identify multiple opportunities for drug repurposing: Primary screen for OHS-50 cells (AID 1347103). Further: nearly all actives have a fitted effect of over 40% in size. Further: potency means the concentration at half of the fitted maximal effect. Put shortly: as §3
The nature of assay [16]: qHTS of pediatric cancer cell lines to identify multiple opportunities for drug repurposing: Primary screen for TC32 cells (AID 1347089). Further: nearly all actives have a fitted effect of over 60% in size. Summed up:
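qHTS, TC32, 48 h drug treatment, CellTiter-Glo luminescence as a proxy for metabolically active cells; primary top concentration 46 µM (MIPE 11-pt, NPC 8-pt); confirmatory 11-pt.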

Take `CC(C)(C)c1ccc(O)c(O)c1`: in [1], the Potency entry was “inactive”. Also, the Potency in [2] is 24.3 µM (active); in [3] it was 30.6 µM (active); in assay [4], 15.4 µM (active); in [5], 6.86 µM (active); in assay [6], 48.6 µM (active); in [7], 25 µM (active). Further, the Potency was 17.2 µM (active) in assay [8], 19.3 µM (active) in assay [9] and 25.2 µM (active) in assay [10].

With `CCCc1c2oc(C(=O)O)cc(=O)c2cc2c(=O)cc(C(=O)O)n(CC)c12`, the Potency result in [1], in assay [2], in assay [3], in assay [4], in assay [5] and in assay [11] was “inactive” in each case. The Potency result in [12], in assay [13], in assay [7], in [8], in assay [9] and in assay [10] was “inactive” in each case. For the same compound, the Potency entry in [14] and in assay [15] was “inactive” in each case.

For the compound `CC(=O)Oc1ccc(C2(c3ccc(OC(C)=O)cc3)Oc3ccccc3NC2=O)cc1`, the Potency entry in assay [1] and in [14] was “inactive” in each case. Moreover, the Potency was 13.3 µM (active) in assay [2], 11.9 µM (active) in [6], 19.5 µM (active) in assay [10] and 12.3 µM (active) in assay [15].

Consider `CN1CCCN=C1/C=C/c1cccs1`, for which the Potency result in assay [1], in assay [2], in [3], in assay [4], in assay [11] and in assay [12] was “inactive” in each case. Also, the Potency result in [13], in assay [6], in [7], in assay [8], in assay [9] and in assay [10] was “inactive” throughout. Further, the Potency entry in [14] and in assay [15] was “inactive” throughout.

On to `Nc1cccc2c(N)cccc12`, for which the Potency result in assay [1], in assay [2], in [3] and in [9] was “inactive” throughout. In addition, the Potency was 24.3 µM (active) in assay [4]; 24.3 µM (active) in [5]; 27.3 µM (active) in [6]; 28 µM (active) in [7]; 31.7 µM (active) in assay [15].

In the case of `CN1CCCN(C(c2ccccc2)c2ccc(Cl)cc2)CC1` (stereo unspecified), the Potency result in [1], in assay [2], in assay [12] and in [13] was “inactive” throughout. Further, the Potency is 15.4 µM (active) in assay [7] and 30.9 µM (active) in assay [15].

On to `CC1CC(=O)NN=C1c1ccc(NCC(C)(C)NCC(O)COc2cc(Cl)ccc2C#N)cc1` (stereo unspecified), for which the Potency entry in assay [1], in assay [2], in assay [3], in assay [5], in [11] and in assay [12] was “inactive” throughout. The Potency entry in assay [13], in assay [6], in assay [7], in assay [8], in assay [9] and in assay [10] was “inactive” in each case. Moreover, the Potency entry in assay [14] and in assay [15] was “inactive” in each case.

As for `CCOC(=O)Oc1ccc(CCNC(=O)[C@H](CCSC)NC(C)=O)cc1OC(=O)OCC`, the Potency entry in assay [1], in assay [2], in assay [3], in assay [4], in [5] and in assay [11] was “inactive” each time. Further, the Potency entry in assay [12], in assay [13], in assay [6], in [7], in assay [8] and in assay [9] was “inactive” each time. In addition, the Potency entry in assay [10], in assay [14] and in assay [15] was “inactive” each time.

For `CCC(=O)O[C@]1(C(=O)COC)[C@@H](C)C[C@H]2[C@@H]3CCC4=CC(=O)C=C[C@]4(C)C3(F)[C@@H](O)C[C@@]21C` (stereo partly specified), the Potency entry in [1], in assay [2], in assay [3], in [4], in assay [5] and in assay [11] was “inactive” each time. For the same compound, the Potency result in [12], in [13], in assay [7], in assay [8], in assay [10] and in assay [14] was “inactive” in each case.

With `CC(=O)OCC(=O)[C@@]1(O)CCC2C3CCC4=CC(=O)CC[C@]4(C)C3[C@@H](O)C[C@@]21C` (stereo partly specified), the Potency entry in assay [16], in assay [2], in assay [3], in [4], in [5] and in [11] was “inactive” each time. For the same compound, the Potency entry in assay [12], in assay [13], in assay [7], in [8], in assay [9] and in assay [10] was “inactive” throughout. Also, the Potency entry in assay [14] was “inactive”.

For the compound `O=C(O)c1ccccc1S`, the Potency result in assay [16], in assay [2], in assay [3], in assay [5], in [11] and in assay [12] was “inactive” throughout. The Potency result in assay [6], in [7], in [8], in assay [9], in [10] and in assay [14] was “inactive” throughout. The Potency entry in assay [15] is “inactive”.

As for `O=C(Nc1ccc(Cl)cc1)Nc1ccc(Cl)c(Cl)c1`, the Potency result in [1] is “inactive”. The Potency was 11.9 µM (active) in [3], 18.8 µM (active) in assay [5], 23.7 µM (active) in [12] and 12.2 µM (active) in assay [7].

In the case of `O=C(O)[C@@H](O)[C@H](O)[C@H](O)[C@@H](O)C(=O)O`, the Potency entry in assay [16], in [2], in assay [3], in assay [4], in [5] and in assay [11] was “inactive” each time. Further, the Potency entry in [12], in assay [13], in assay [6], in assay [7], in assay [8] and in assay [10] was “inactive” in each case. Also, the Potency result in assay [14] and in assay [15] was “inactive” each time.

`Cc1cc(C(C)(C)C)c(O)c(C(C)(C)C)c1`: the Potency result in assay [16], in assay [2], in assay [3], in assay [5], in assay [11] and in [12] was “inactive” in each case. Besides, the Potency entry in assay [13], in assay [6], in assay [7], in assay [8], in assay [9] and in assay [10] was “inactive” each time. Further, the Potency entry in [15] is “inactive”.

For the compound `OCCOCCN1CCN(C(c2ccccc2)c2ccc(Cl)cc2)CC1` (stereo unspecified), the Potency result in [16], in [2], in assay [3], in [4], in [11] and in assay [12] was “inactive” each time. The Potency result in assay [13], in [6], in [7], in assay [8], in [9] and in assay [10] was “inactive” in each case. Moreover, the Potency result in assay [14] was “inactive”.

Take `COc1ccc([C@@H]2Sc3ccccc3NC(=O)[C@@H]2O)cc1`: the Potency result in assay [1], in [13], in assay [8] and in assay [14] was “inactive” in each case. Also, the Potency in assay [3] was 7.5 µM (active).

Consider `O=C(O)Cn1cnnn1`, for which the Potency result in assay [16], in assay [2], in assay [3], in assay [4], in assay [5] and in assay [11] was “inactive” throughout. Also, the Potency result in [12], in assay [13], in assay [6], in [7], in assay [8] and in assay [9] was “inactive” each time. The Potency result in [10], in assay [14] and in [15] was “inactive” throughout.
